Drawing on PubChem BioAssay AID1446 (The Scripps Research Institute Molecular Screening Center, 2008), this text covers inhibition for 95 molecules.

Among all 220,000 compounds or so, about 2,400 (1.1%) were called active.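 Rule for the calls: active = inhibition above the campaign mean plus 3 SD over all tested compounds (cut at about 24% in these data); inactive = the rest.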 What follows is part of a selection rich in actives, with near analogues and random picks from the rest.

For orientation: inhibition means the drop in the measured response relative to a control, in per cent.

The experiment in a line: reduced viability of JAK2V617F-dependent Ba/F3 cells, primary screen, JAK2V617F inhibitor project, cell-based, Ba/F3 EpoR-JAK2V617F, luminescence (AID 1446).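 Note: cytokine-independent growth of Ba/F3 cells driven by EpoR plus mutant JAK2; 0% = DMSO-treated cells and 100% = JAK inhibitor I control.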 The conditions noted are these: ATP luminescence, at 5.6 µM, hits give high values.
On to `CCc1cc(C(=O)c2ccc(OC)cc2)c(NC(=O)CN2CCN(C)CC2)s1`, for which the inhibition is -1.89% (inactive).

As for `CC(C)OCCCNc1ncnc2c1[nH]c1ccc(F)cc12`, the inhibition was 64.7% (active).

For `COc1ccc(-c2cc(C(=O)NCc3ccco3)no2)cc1OC`, the inhibition was -1.88% (inactive).

Turning to `N#CC1(C#N)C(C(=O)C23CC4CC(CC(C4)C2)C3)C12CCOCC2` (stereo not given), the inhibition was -2.53% (inactive).

`COc1ccc(C2c3ccc(O)cc3Oc3ncn(CCCO)c(=N)c32)cc1OC` (stereo not given): the inhibition is -1.6% (inactive).

Take `N#C/C=C\Oc1ccc(Cl)cc1N`: the inhibition was 28% (active).

`O=C(Nc1ccccc1)Nc1ccc(C(F)(F)F)cn1`: the inhibition is 2.61% (inactive).

As to `COc1cc2c(cc1OC)CN(C(=O)c1ccc(S(=O)(=O)N3CCCCCC3)cc1)CC2`, the inhibition is 4.67% (inactive).

For the molecule `Cc1ccc(S(=O)(=O)NC(=O)N2CCCC(C)(C)C2)cc1`, the inhibition is -3.44% (inactive).

As to `Fc1ccc2[nH]c3c(N4CCSCC4)ncnc3c2c1`, the inhibition is -5.13% (inactive).

Turning to `OCC1(Cc2ccccc2C(F)(F)F)CCN(Cc2ccncc2)CC1`, the inhibition is 3.31% (inactive).

Consider `CC(=O)Nc1ccc(/C(C)=N/NC(=O)CN(c2ccccc2Br)S(C)(=O)=O)cc1`, for which the inhibition is -0.87% (inactive).

As to `C/C(=N\NC(=O)OC(C)(C)C)c1ccc[nH]1`, the inhibition was 1.03% (inactive).

As for `CC(C)(C)NC(=O)c1ccc(Cn2cc(C(F)(F)F)ccc2=O)cc1`, the inhibition is 0.95% (inactive).

As for `COc1ccc2nc(/N=C(\N)NC(=O)Nc3ccccc3)nc(C)c2c1`, the inhibition was 30.8% (active).

For `CCCn1c(NC(=O)C23CC4CC(CC(O)(C4)C2)C3)nc2ccccc21`, the inhibition was 53% (active).

Regarding `COc1cc(/C=C2/C(=O)ON=C2C)ccc1OCc1ccccc1F`, the inhibition is -2.39% (inactive).

For `COC(=O)COc1cccc2c(=O)n(CC(=O)NCCc3ccc(OC)c(OC)c3)ccc12`, the inhibition is -2.26% (inactive).

Turning to `Cc1cc(C)n(-c2cc(Oc3ccccc3)ncn2)n1`, the inhibition was 0.29% (inactive).

For the molecule `O=c1oc2ccccc2cc1-c1csc(Nc2ccc(O)cc2)n1`, the inhibition was 70.4% (active).

In the case of `Oc1ccc2ccccc2c1N=Nc1nccs1`, the inhibition is 98.2% (active).

As for `CCN(CC)CCOC(=O)c1ccc(NC(=O)CNC(=O)c2ccccc2)cc1`, the inhibition is 0.68% (inactive).

As for `CC(=O)c1nnn(-c2ccc(Cl)cc2C#N)c1C`, the inhibition was 0.95% (inactive).

For the molecule `O=C(Nc1cccc([N+](=O)[O-])c1)Nc1ccc(Cl)cn1`, the inhibition was -2.62% (inactive).

In the case of `Nn1c(SCc2ccccc2)nnc1C1CCCCC1`, the inhibition is -0.47% (inactive).

Take `Cc1ccc(S(=O)(=O)NCCC(c2ccccc2)c2ccccc2)cc1C(=O)O`: the inhibition is 0.73% (inactive).

For `Cc1ccc(-c2cc(=O)c3ccc(Cl)cc3[nH]2)cc1`, the inhibition was -3.39% (inactive).

Regarding `C/C(=N\NC(=O)c1cccc(N2CCCC2=O)c1)c1ccc(N)cc1`, the inhibition was 0.87% (inactive).

Regarding `COc1ccc(NS(=O)(=O)c2ccc(NC(=O)c3ccc(N(C)S(C)(=O)=O)cc3)cc2)cc1`, the inhibition is 22.6% (inactive).

On to `COc1ccc(/C=C2/SC(=O)N(CCCCCC(=O)Nc3ccccc3C(=O)O)C2=S)cc1`, for which the inhibition is -2.34% (inactive).

Regarding `CC1=NNC(=O)C1CCC(=O)N/N=C(\C)c1ccc(Cl)cc1` (stereo not given), the inhibition is -7.29% (inactive).

Regarding `COc1ccc(NC(=S)NCCNC(C)=O)cc1`, the inhibition is -1.93% (inactive).

As to `COc1ccccc1NC1=NC2(CCCC2)N=C(N)N1`, the inhibition is 1.28% (inactive).

Take `COc1cccc(OC)c1C(=O)Nc1ccc(N2CCCCC2)cc1`: the inhibition is -0.78% (inactive).

`Cn1nc(C(F)(F)F)cc1-c1ccc(/C=C(\C#N)C(=O)c2cccc(C(F)(F)F)c2)s1`: the inhibition is -2.61% (inactive).

In the case of `COc1ccc(Nc2oc(-c3ccccc3Cl)nc2C#N)cc1`, the inhibition was 50.8% (active).

For `CCCC(NC(=O)c1ccco1)c1nc2ccccc2[nH]1` (stereo not given), the inhibition is 4.01% (inactive).

`CC(=O)N1CCN(S(=O)(=O)c2ccc(C)c([N+](=O)[O-])c2)C1C(C)C` (stereo not given): the inhibition is -3.14% (inactive).

Regarding `CCC(=O)Nc1nc2ccccc2n1Cc1ccccc1C`, the inhibition was -0.24% (inactive).

Regarding `Cc1ccccc1-c1nc(C#N)c(NCc2ccco2)o1`, the inhibition was 0.66% (inactive).

In the case of `N/C(=N\OC(=O)Nc1ccccc1)c1ccno1`, the inhibition is 4.88% (inactive).

Turning to `CC(=O)c1ccc(Oc2cc(C)nc(-n3nc(C)cc3C)n2)cc1`, the inhibition is 64.7% (active).

Consider `COc1ccc(NC(=O)CN2C(=O)CSC2=O)cc1`, for which the inhibition was -1.19% (inactive).

Turning to `CSC(=S)N/N=C/c1c[nH]c2ccccc12`, the inhibition is -3.06% (inactive).

As for `Nc1nnc(SCC(=O)OCc2ccc(Cl)c(Cl)c2)s1`, the inhibition was 1.09% (inactive).

As to `COc1ccc(N2CCN(Cc3cc(=O)oc4ccc5ccccc5c34)CC2)cc1`, the inhibition was 0.19% (inactive).

Regarding `COc1ccc(F)cc1C(=O)C1CCCN(C(=O)CCc2ccccn2)C1` (stereo not given), the inhibition was 0.16% (inactive).

`COC(=O)COc1cccc2c(=O)n(CC(=O)NCc3ccccc3)ccc12`: the inhibition was 58.8% (active).

Regarding `COc1ccc(S(=O)(=O)N(CC(=O)N/N=C/c2ccccc2C(=O)O)c2ccccc2OC)cc1`, the inhibition was -2.32% (inactive).

For the molecule `COc1ccc(S(=O)(=O)NC(C)C)cc1C(=O)NC1CCCCC1`, the inhibition was -1.5% (inactive).

As for `C=CCNC(=O)CSc1nc2scc(-c3ccco3)c2c(=O)n1CC=C`, the inhibition is -2.22% (inactive).

Consider `CCNc1nc(-c2cc3ccccc3o2)cs1`, for which the inhibition is -1.02% (inactive).

In the case of `CN(Cc1cccnc1)C(=O)c1cc(COc2ccc3ncccc3c2)on1`, the inhibition is 54.2% (active).

For the molecule `CCOc1cccc(-c2nnc3sc(COc4ccc(OC)cc4)nn23)c1`, the inhibition was -2.87% (inactive).

Turning to `Cc1ccc(Nc2c3c(nc4ccccc24)CCC3)cc1`, the inhibition is 4.72% (inactive).

Turning to `Cc1ccc(S(=O)(=O)N(C)c2ccc(OCC(=O)NC3=NCCS3)cc2)cc1`, the inhibition was 4.42% (inactive).

Take `Cc1ccc(N2C(=O)CN=C2Nc2nc(C)cc(C)n2)cc1`: the inhibition was -0.62% (inactive).

Regarding `CCOC(=O)C(C)n1nc(-c2ccccc2)c2ccccc2c1=O` (stereo not given), the inhibition was -1.31% (inactive).

`CC(C)(C)C(=O)OCc1nc(-c2ccc(O)c(O)c2)cs1`: the inhibition was 83.4% (active).

`O=C(N/N=C\c1cc(Br)c(Br)o1)C1COc2ccccc2O1` (stereo not given): the inhibition was -4.95% (inactive).

`CCCCN1C(=O)/C(=C(/C#N)C(N)=O)c2ccccc21`: the inhibition was -3.07% (inactive).

In the case of `COCCn1c(SCC(=O)c2[nH]c(C)c(C(C)=O)c2C)nc2ccccc2c1=O`, the inhibition is 1.81% (inactive).

On to `COc1cc2c(cc1/C=C1/NC(=O)N(c3ccccc3)C1=O)OCO2`, for which the inhibition was 0.39% (inactive).

As to `CCOc1ccc(-n2c(O)c(/C=N/Nc3nnc(C)c(=O)[nH]3)c3ccccc3c2=O)cc1`, the inhibition was -1.02% (inactive).

For the molecule `CSc1sc(C(=O)NC(=O)NCc2cccnc2)c(C)c1-c1ccon1`, the inhibition is -1.98% (inactive).

Consider `CCCNc1c(N)c(=O)c1=O`, for which the inhibition is 1.36% (inactive).

For the molecule `Cc1onc(C(=O)NN)c1-c1csc(COc2ccccc2)n1`, the inhibition was 3.97% (inactive).

`CCn1c(/C=C/c2ccc([N+](=O)[O-])o2)nc2ccccc2c1=O`: the inhibition was 40.5% (active).

For the molecule `CCCCCCNC(=O)CSc1nccn1Cc1ccccc1`, the inhibition is -2.6% (inactive).

Regarding `COc1ccc([N+](=O)[O-])cc1NC(=O)COC(=O)/C=C/c1ccco1`, the inhibition is -0.59% (inactive).

Regarding `Cc1ccccc1NC(=O)CN1C(=O)N/C(=C\c2cccn2-c2cccc(C(=O)O)c2)C1=O`, the inhibition was 0.8% (inactive).

Regarding `COc1ccc(-c2cc(C(F)(F)F)nc(SCC(=O)Nc3ccc4c(c3)OCO4)n2)cc1OC`, the inhibition is 2.59% (inactive).

On to `COc1ccc(N=Nc2ccc(O)c(P(=O)(c3ccccc3)c3ccccc3)c2)cc1`, for which the inhibition was -0.59% (inactive).

In the case of `c1ccc(Cc2cc[n+](Cc3ccccc3)cc2)cc1`, the inhibition is 52.6% (active).

As to `CCOC(=O)c1ccc(NC(=O)CSc2ncccn2)cc1`, the inhibition is -1.61% (inactive).

Turning to `Cc1ccc(N(C(=O)c2ccc(S(=O)(=O)N(C)C)cc2)C2C=CS(=O)(=O)C2)cc1` (stereo not given), the inhibition was -0.1% (inactive).

For `COc1ccc2c(c1OC)C(=O)OC2Nc1nc(-c2ccccc2)cs1` (stereo not given), the inhibition was 68.6% (active).

For the molecule `CC(C)(C)c1cc(P(=O)(c2ccccc2)c2ccccc2)ccc1O`, the inhibition is -0.07% (inactive).

`C=CCc1cccc2cc(C(=O)Nc3ccc(NC(C)=O)cc3)c(=O)oc12`: the inhibition is -0.67% (inactive).

Turning to `O=C(O)CCC(=O)Nc1nc2ccc([N+](=O)[O-])cc2s1`, the inhibition is 3.19% (inactive).

Take `Cc1nc(/N=C(\N)NC(=O)NC2CCCCC2)nc2ccccc12`: the inhibition is 2.92% (inactive).

Take `Cc1c(/C=N\NC(=O)c2cc3ccccc3o2)c2ccccc2n1C`: the inhibition is 34.8% (active).

`CCOC(=O)C1=C(N)N2C(=O)C(C)SC2=C(C(=O)OCC)C1c1cc(OC)c(OC)c(OC)c1` (stereo not given): the inhibition is 80.7% (active).

Regarding `Cc1ccc(NC(=O)OCc2cncs2)cc1`, the inhibition is 4.29% (inactive).

`O=C(Nc1ccccc1Cl)c1ccc2nsnc2c1`: the inhibition is 0.05% (inactive).

Regarding `Oc1ccc(N=Nc2nccs2)c(O)c1`, the inhibition was 8.36% (inactive).

Consider `O=c1oc2ccccc2cc1-c1cn(-c2ccccc2)c(=S)[nH]1`, for which the inhibition is 35.7% (active).

Take `CC1C(=O)NC(=O)C1c1ccccc1` (stereo not given): the inhibition was -4.47% (inactive).

With `O=C(c1ccc(=O)oc1)N1CCC(C(O)(c2ccccc2)c2ccccc2)CC1`, the inhibition is 2.85% (inactive).

With `CCOC(=O)C1=C(c2ccc(OC)cc2)C(=O)c2ccccc2C1=O`, the inhibition was 46.9% (active).

As for `COC(=O)N/N=C/c1cn(CCCOc2ccc(C)cc2)c2ccccc12`, the inhibition was -1.96% (inactive).

As for `COc1ccc(Nc2cc(Cl)ccc2C(=O)O)cn1`, the inhibition is -1.48% (inactive).

As for `COc1ccc(C2C(C(C)=O)=C(O)C(=O)N2CCc2c[nH]c3ccccc23)cc1` (stereo not given), the inhibition is -3.16% (inactive).

With `Cc1ccc(C2=NN(C)c3nc4ccccc4n3C2)cc1`, the inhibition is 56.8% (active).

With `Cc1nc(C(=O)N2CCCC(C(=O)c3ccc(Cl)cc3)C2)cs1` (stereo not given), the inhibition is -2.53% (inactive).
